Experimental data taken from PubChem BioAssay.
Unmarked numbers belong to inactive results. Activity calls are given as the source filed them.

Experiment: budding yeast growth changes without added modifier – OD600, strain BY4716, 24 h, basal condition, primary screen (AID 1173)
Conditions: S. cerevisiae BY4716 growth, OD600, 24 h; higher = more signal, called active from +8 up or from −8 down

Structure (SMILES) | z-score
COc1ccc(COC(=O)NN=C2C[C@@H](O)[C@@H](O)[C@@H]3[C@@H]4C(=O)N(c5cccc(Oc6ccccc6)c5)C(=O)[C@@H]4CC[C@H]23)cc1 | -1.08
COc1ccc(OC[C@@H]2CC3[C@@H](c4ccc(Br)cc4)[C@H](C)CC[C@H]3C(=O)O2)cc1 (some centres not stated) | -0.845
COC(=O)[C@H](C)NC(=O)CCC1CC(OC(=O)NCc2cccc3ccccc23)CC2(CCCC(COC(=O)NCCc3ccccc3OC)O2)O1 (some centres not stated) | 0.526
COc1ccc(OC[C@@H](CO)OC)cc1 | 0.0175
COc1ccc(COC(=O)NN=C2C[C@@H](O)[C@@H](O)[C@@H]3[C@@H]4C(=O)N(C[C@@H]5CCCO5)C(=O)[C@@H]4CC[C@@H]23)cc1 | 0.443
CCOC(=O)[C@H](CC(C)C)NC(=O)CCC1CC(OC(=O)NCc2ccc3c(c2)OCO3)CC2(CCCC(COC(=O)NCCOc3ccccc3)O2)O1 (some centres not stated) | 0.592
C=CC[C@@H]1C=C[C@H](ON=C(C)CCN2CCCCc3nc(C)c(C)cc32)[C@@H](CO)O1 | 0.399
C[C@@H](c1ccccc1)N1C(=O)[C@H]2[C@H]3[C@H](O)[C@H](O)CC(=NOC[C@@H](O)COCc4ccco4)[C@H]3CC[C@H]2C1=O | -0.123
COc1ccc(O[C@H]2C=C[C@@H](C#Cc3ccccc3)O[C@@H]2CO)cc1 | -10.4 (active)
COC(=O)[C@@H]1CC[C@H](C)[C@@H](c2ccc(Br)cc2)N1C[C@@H](O)CN=[N+]=[N-] | -11.9 (active)
CC(C)=CCCC(C)=CCON=C1C[C@@H](O)[C@@H](O)[C@@H]2[C@@H]3C(=O)N(Cc4ccc5c(c4)OCO5)C(=O)[C@@H]3CC[C@@H]12 | -0.872

Experiment: viability profiling in MM1S myeloma cells – cell-based, resazurin fluorescence, basal, 24 h, PK04 Diversity Set, profiling panel (AID 1174);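 further: MM1S multiple myeloma cell line; test concentration not given here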
Conditions: higher = more signal, called active from +8 up or from −8 down

Structure (SMILES) | z-score
C=CC[C@@H]1C=C[C@H](ON=CC[C@@H]2C=C[C@H](OC(C)=O)[C@@H](COC(C)=O)O2)[C@@H](CO)O1 | -1.23
C=CC[C@@H]1C=C[C@H](ON=C(C)CCN2CCCc3nc(C)c(C)cc32)[C@@H](CO)O1 | -0.0956
CC(=O)OC[C@H]1O[C@H](CC=NO[C@H](C)c2cn([C@@H]3COC[C@H]3O)nn2)C=C[C@@H]1OC(C)=O | 0.134
CC(=O)OC[C@H]1O[C@H](CCON=C(C)CCN2CCCc3nc(C)c(C)cc32)C=C[C@@H]1OC(C)=O | -0.102
CO[C@H]1COC(=O)[C@H](CCSC)NC(=O)CC=C[C@@H](C)[C@H](OC)COC(=O)[C@@H](OCc2ccccc2)C=C[C@@H]1C | -0.059
CN1CCc2nc(-c3ccccc3)c(-c3ccccc3)cc2C1 | 0.476
CON=C(C)CCN1CCc2nc(-c3ccccc3)c(-c3ccccc3)cc2C1 | -0.217
CCN1C(=O)[C@H]2[C@@H]3C(=CC[C@H]2C1=O)C(=O)[C@H]1O[C@H]1[C@H]3O | -5.38
CC(C)C(=O)N[C@H]1CCCN1C(=O)C=Cc1ccccc1 | -0.46
CCOC(=O)[C@H](CC(C)C)NC(=O)CCC1CC(OC(=O)NCc2ccc3c(c2)OCO3)CC2(CCCC(COC(=O)NCCC(C)C)O2)O1 (some centres not stated) | 1.03
COC(=O)CC=C[C@@H](C)[C@@H](C=NOC[C@@H](O)COCc1ccco1)NS(=O)(=O)c1ccc(C)cc1 | -0.309
CON=C(C)CCN1CCCCc2nc(C)c(C)cc21 | 0.183
CC(=O)OC[C@H]1O[C@H](CCON=C(C)C)C=C[C@@H]1OC(C)=O | -0.54
O=C1CCCC=C1C(O)C1CCCCC1 (configuration not stated) | -0.254
COC(=O)CC=C[C@@H](C)[C@@H](C=NOC[C@@H](C)[C@H](OCc1ccccc1)C(C)C)OC | 0.405
COC(=O)[C@H](C)NC(=O)CC=C[C@@H](C)[C@@H]1C=C[C@H](O)[C@@H](CO)O1 | -0.543
C[C@@H](c1ccccc1)N1C(=O)[C@H]2[C@H]3[C@H](O)[C@H](O)CC(=NOCc4ccccc4)[C@@H]3CC[C@H]2C1=O | -0.457
O=C1[C@H]2[C@H]3[C@H](O)[C@H](O)CC(=NOC[C@@H](O)COCc4ccco4)[C@@H]3CC[C@H]2C(=O)N1Cc1ccc2c(c1)OCO2 | -0.524

Structure (SMILES) | z-score
CCCNC(=O)OC[C@H]1O[C@H](CCON=C2C[C@@H](O)[C@@H](O)[C@@H]3[C@@H]4C(=O)N(CC)C(=O)[C@@H]4CC[C@@H]23)C=C[C@@H]1Oc1ccc(OC)cc1 | -0.791
CC(C)CON=C1C[C@@H](O)[C@@H](O)[C@@H]2[C@@H]3C(=O)N(Cc4ccc5c(c4)OCO5)C(=O)[C@@H]3CC[C@@H]12 | 0.61
COc1ccc(COC(=O)NN=C2C[C@@H](O)[C@@H](O)[C@@H]3[C@@H]4C(=O)N([C@@H](C)c5ccccc5)C(=O)[C@@H]4CC[C@@H]23)cc1 | -0.525
C[C@@H]1CC[C@H]2C(=O)N3[C@@H](CC[C@@H](C)[C@@H]3c3ccc(Br)cc3)C(=O)N2[C@H]1c1ccc(Br)cc1 | 0.208
CCOC(=O)CCN1C(=O)[C@H]2[C@H]3[C@H](O)[C@H](O)CC(=O)[C@@H]3CC[C@H]2C1=O | 0.344
COC(=O)[C@H](CCSC)NC(=O)CC=C[C@@H](C)CO | 0.311
CCOC(=O)[C@H](Cc1ccccc1)NC(=O)CCC1CC(OC(=O)NCc2cccc3ccccc23)CC2(CCCC(COC(=O)NCCOc3ccccc3)O2)O1 (some centres not stated) | 1.41
COc1ccc(COC(=O)NN=C2C[C@@H](O)[C@@H](O)[C@@H]3[C@@H]4C(=O)N(c5cccc(Oc6ccccc6)c5)C(=O)[C@@H]4CC[C@H]23)cc1 | -0.341
COc1ccc(OC[C@@H]2CC3[C@@H](c4ccc(Br)cc4)[C@H](C)CC[C@H]3C(=O)O2)cc1 (some centres not stated) | 0.364
COC(=O)[C@H](C)NC(=O)CCC1CC(OC(=O)NCc2cccc3ccccc23)CC2(CCCC(COC(=O)NCCc3ccccc3OC)O2)O1 (some centres not stated) | -0.232
COc1ccc(OC[C@@H](CO)OC)cc1 | -0.143
COc1ccc(COC(=O)NN=C2C[C@@H](O)[C@@H](O)[C@@H]3[C@@H]4C(=O)N(C[C@@H]5CCCO5)C(=O)[C@@H]4CC[C@@H]23)cc1 | 0.075
CCOC(=O)[C@H](CC(C)C)NC(=O)CCC1CC(OC(=O)NCc2ccc3c(c2)OCO3)CC2(CCCC(COC(=O)NCCOc3ccccc3)O2)O1 (some centres not stated) | 0.691
C=CC[C@@H]1C=C[C@H](ON=C(C)CCN2CCCCc3nc(C)c(C)cc32)[C@@H](CO)O1 | -0.201
C[C@@H](c1ccccc1)N1C(=O)[C@H]2[C@H]3[C@H](O)[C@H](O)CC(=NOC[C@@H](O)COCc4ccco4)[C@H]3CC[C@H]2C1=O | 0.899
COc1ccc(O[C@H]2C=C[C@@H](C#Cc3ccccc3)O[C@@H]2CO)cc1 | -1.24
COC(=O)[C@@H]1CC[C@H](C)[C@@H](c2ccc(Br)cc2)N1C[C@@H](O)CN=[N+]=[N-] | 0.506
CC(C)=CCCC(C)=CCON=C1C[C@@H](O)[C@@H](O)[C@@H]2[C@@H]3C(=O)N(Cc4ccc5c(c4)OCO5)C(=O)[C@@H]3CC[C@@H]12 | 0.411
